“And” between values parts separate entries of the source, which are not always exact repeats. Equal entries are not always repeated. Records with an inconclusive call do not appear. Where a call stands in place of a potency, no number is given. More than one record can exist for a structure, and the calls need not agree. The source made the active and inactive calls. Unless noted, the call rests on the fitted dose curve; in most records, active means well fitted curve in the direction sought with a large enough effect in the repeat runs; inconclusive means weak or mixed curves; inactive means no such curve, though single readings can be large; an effect the other way counts as inactive or inconclusive.
Experiments:
[1] = A CellTox Green Cytotoxicity Assay to monitor cytotoxicity in HepG2 cells - 8 hour (AID 1224890); further: nearly all actives have a fitted effect of over 45% in size; further: potency means the concentration at half of the fitted maximal effect
Outline: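 First, HepG2 cells (600/well) mixed with reagent were plated; second, after 5 h at 37 C they received compounds via pintool; third, fluorescence was measured at 0 h through 40 h at 8 h intervals.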

[2] = qHTS assay to identify small molecule antagonists of the androgen receptor (AR) signaling pathway using the MDA cell line in the presence of 0.5 nM R1881 - cell viability counter screen (AID 1259242); further: nearly all actives have a fitted effect of over 45% in size; further: potency means the concentration at half of the fitted maximal effect
Outline: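 qHTS format. MDA-kb2 (MMTV-luc, AR/GR responsive) + cpd + 0.5 nM R1881 final, 16 hr 37C/0% CO2 → CellTiter-Fluor 30 min → fluorescence intensity.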

[3] = qHTS assay to identify small molecule HDAC inhibitors (AID 1259364); further: potency means the concentration at half of the fitted maximal effect;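 further: wild-type HCT-116 cells with endogenous class I/II HDAC activity; nearly all actives have a fitted effect of over 45% in size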
Outline: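 Quantitative high-throughput format: overnight-seeded HCT-116 cells got compounds for 2 hr at 37C; HDAC-Glo I/II reagent added, 30 min RT, luminescence measured.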

[4] = qHTS assay to identify small molecule HDAC inhibitors - cell viability counter screen (AID 1259365); further: series mostly up to about 92 µM; nearly all actives have a fitted effect of over 50% in size
Outline: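 HCT-116 (wild type), 1,500 cells/well, overnight 37C/5% CO2; compound in DMSO 2hr; CellTiter-Glo 30min RT; luminescence read.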

[5] = qHTS assay to identify small molecule agonists of the sonic hedgehog signaling (Shh) pathway - cell viability counter screen (AID 1259366); further: nearly all actives have a fitted effect of over 50% in size; further: potency means the concentration at half of the fitted maximal effect
Outline: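 CellTiter-Fluor fluorescence read-out, 1 hr at 37C, added after 23hr compound exposure. Cells: 3T3 Gli1-Luc, an NIH/3T3 clone with stably integrated Gli1-Luc reporter, plated 4hr before compound.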

[6] = qHTS assay to identify small molecule antagonists of the sonic hedgehog signaling (Shh) pathway - cell viability counter screen (AID 1259367); further: nearly all actives have a fitted effect of over 55% in size; further: potency means the concentration at half of the fitted maximal effect
Outline: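 Viability was read by CellTiter-Fluor fluorescence in the same wells, reagent added 23 hr into compound treatment and incubated 1 hr at 37C. The 3T3 Gli1-Luc reporter cells (2,000/well) received conditioned medium after compound and ran 24 hr.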

[7] = qHTS assay to identify small molecule agonists of the sonic hedgehog signaling (Shh) pathway (AID 1259368; calls by dose curve;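 further: NIH/3T3-derived 3T3Gli1-Luc cells carrying a stable Gli1-driven firefly luciferase reporter; series mostly up to about 92 µM; nearly all actives have a fitted effect of over 15% in size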)
Outline: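 Quantitative high-throughput format using a Gli1-driven firefly luciferase reporter line derived from NIH/3T3 cells. After a 24 hr compound treatment at 37 C and 5% CO2, luminescence reported Gli1 response element activity.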

[8] = qHTS assay to identify small molecule antagonists of the sonic hedgehog signaling (Shh) pathway (AID 1259369; calls by dose curve; further: nearly all actives have a fitted effect of over 45% in size; further: potency means the concentration at half of the fitted maximal effect)
Outline: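 Stable Gli1-Luc reporter NIH/3T3 clone; quantitative HTS in stimulated mode with conditioned medium. Luminescence measured after 24hr compound treatment at 37 C.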

[9] = target: Estrogen receptor beta (Homo sapiens) (UniProt Q92731); experiment: qHTS assay to identify small molecule agonists of the estrogen receptor beta (ER-beta) signaling pathway (AID 1259377; active means well fitted activation curve with a large enough effect in the signal ratio in the repeat runs, not every such curve was filed as active; the % refers to the signal ratio; further: potency means the concentration at half of the fitted maximal effect)
Estrogen receptor beta (Homo sapiens), sequence (Q92731 whole entry, looked up): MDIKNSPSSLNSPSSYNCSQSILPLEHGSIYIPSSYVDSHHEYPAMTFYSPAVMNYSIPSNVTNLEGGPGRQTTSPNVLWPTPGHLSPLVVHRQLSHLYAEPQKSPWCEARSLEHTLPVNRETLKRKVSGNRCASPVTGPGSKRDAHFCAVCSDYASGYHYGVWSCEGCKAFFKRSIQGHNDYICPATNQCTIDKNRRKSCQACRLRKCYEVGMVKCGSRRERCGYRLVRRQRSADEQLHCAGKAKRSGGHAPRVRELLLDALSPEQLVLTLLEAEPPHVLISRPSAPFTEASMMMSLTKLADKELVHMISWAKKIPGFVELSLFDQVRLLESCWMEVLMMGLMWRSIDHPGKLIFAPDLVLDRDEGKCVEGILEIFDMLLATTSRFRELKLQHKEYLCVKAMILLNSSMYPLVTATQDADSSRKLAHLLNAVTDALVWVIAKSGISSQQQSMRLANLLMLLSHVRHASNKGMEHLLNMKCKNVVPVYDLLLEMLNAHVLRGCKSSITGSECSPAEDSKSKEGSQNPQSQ
Outline: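 Beta-lactamase reporter readout: fluorescence of LiveBLAzer B/G FRET substrate after 2 h at room temperature, following 16 h compound treatment of ER-beta-UAS-bla HEK293T cells at 37C in 2% charcoal-stripped FBS medium.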

[10] = target: Estrogen receptor beta (Homo sapiens) (UniProt Q92731); experiment: qHTS assay to identify small molecule antagonists of the estrogen receptor beta (ER-beta) signaling pathway (AID 1259378; active means well fitted inhibition curve with a large enough effect in the signal ratio in the repeat runs, not every such curve was filed as active; the % refers to the signal ratio; further: potency means the concentration at half of the fitted maximal effect)
Outline: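 Antagonist mode: compounds added to beta-lactamase reporter HEK293T ER-beta-UAS cells stimulated with E2 (1nM final), 16 hr at 37C. LiveBLAzer B/G FRET substrate, 2 hours room temperature, fluorescence read-out.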

[11] = qHTS assay to identify small molecule agonists of the androgen receptor (AR) signaling pathway in the presence of an antagonist - cell viability counter screen (AID 1259379); further: nearly all actives have a fitted effect of over 25% in size; further: potency means the concentration at half of the fitted maximal effect
Outline: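 Nilutamide-containing (3.0uM final) MDA-kb2 cultures, 3,000 cells/well, were treated with compounds across 15 concentrations. After 16 hr at 37C with no CO2, cell viability was determined by CellTiter-Fluor fluorescence in the luciferase assay wells.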

[12] = qHTS assay to identify small molecule agonists of the estrogen receptor beta (ER-beta) signaling pathway - cell viability counter screen (AID 1259380); further: nearly all actives have a fitted effect of over 30% in size; further: potency means the concentration at half of the fitted maximal effect
Outline: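 Steps: plate ER-beta-UAS-bla HEK293T cells, rest 6 hr; add compounds in DMSO; incubate 16 hr at 37C, 5% CO2; add FRET substrate 2 hr; add CellTiter-Glo, wait 30 min at room temperature; read luminescence.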

[13] = qHTS assay to identify small molecule antagonists of the estrogen receptor beta (ER-beta) signaling pathway - cell viability counter screen (AID 1259382); further: nearly all actives have a fitted effect of over 55% in size; further: potency means the concentration at half of the fitted maximal effect
Outline: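 Viability is scored by CellTiter-Glo luminescence (30 min, room temperature) in ER-beta-UAS-bla HEK293T wells already read for reporter fluorescence. Compound exposure lasts 16 hr at 37C alongside 1nM 17-beta-estradiol in charcoal-stripped serum medium.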

[14] = qHTS assay to identify small molecule agonists or antagonists of the thyroid stimulating hormone receptor (TSHR) signaling pathway - wild type cell line counter screen (AID 1259384; calls by dose curve)
Outline: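 Counter screen in untransfected Hek293: compounds (15-point titration, triplicate) plus phosphodiesterase inhibitor Ro20-1724 added after 18 h plating; 30 min RT. Intracellular cAMP via competitive d2/cryptate immunoassay, 1 h incubation.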

[15] = target: Estrogen receptor (Homo sapiens) (UniProt P03372); experiment: qHTS assay to identify small molecule antagonists of the estrogen receptor alpha (ER-alpha) signaling pathway using the BG1 cell line in the presence of 0.1 nM 17-beta-estradiol (AID 1259244); further: nearly all actives have a fitted effect of over 50% in size; further: potency means the concentration at half of the fitted maximal effect
Estrogen receptor (Homo sapiens), sequence (P03372 whole entry, looked up): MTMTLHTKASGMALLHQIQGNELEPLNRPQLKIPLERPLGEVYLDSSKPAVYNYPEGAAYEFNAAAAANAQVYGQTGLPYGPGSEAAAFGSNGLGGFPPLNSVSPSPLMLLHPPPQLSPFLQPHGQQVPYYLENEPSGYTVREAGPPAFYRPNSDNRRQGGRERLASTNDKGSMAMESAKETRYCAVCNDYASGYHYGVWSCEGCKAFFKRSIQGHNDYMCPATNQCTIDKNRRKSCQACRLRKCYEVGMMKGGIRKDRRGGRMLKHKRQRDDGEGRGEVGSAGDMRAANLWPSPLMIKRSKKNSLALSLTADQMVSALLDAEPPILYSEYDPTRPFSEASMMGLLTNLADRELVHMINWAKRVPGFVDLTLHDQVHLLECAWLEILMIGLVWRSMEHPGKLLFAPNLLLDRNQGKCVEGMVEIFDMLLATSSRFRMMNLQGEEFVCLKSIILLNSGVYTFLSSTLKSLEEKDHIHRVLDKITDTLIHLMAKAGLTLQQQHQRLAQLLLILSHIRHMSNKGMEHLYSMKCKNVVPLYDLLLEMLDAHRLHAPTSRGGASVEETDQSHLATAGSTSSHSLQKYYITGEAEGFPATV
Outline: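 Reporter is a stably transfected luciferase under four estrogen responsive elements in VM7Luc4E2 cells expressing native full-length ER-alpha; inhibition of 0.1 nM (final) 17beta-estradiol-driven signal over 22 h is read by luminescence.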

[16] = target: Estrogen receptor (Homo sapiens) (UniProt P03372); experiment: qHTS assay to identify small molecule agonists of the estrogen receptor alpha (ER-alpha) signaling pathway in the presence of an antagonist (AID 1259383; calls by dose curve; further: nearly all actives have a fitted effect of over 15% in size; further: potency means the concentration at half of the fitted maximal effect; on activation: top concentration of the series differs between compounds)
Outline: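 Readout was ERE-driven luciferase luminescence in VM7Luc4E2 cells, which express full-length ER-alpha endogenously. Compounds were tested at 15 concentrations for 22hr alongside 10.0nM ICI-182,780 (final concentration).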

[17] = qHTS assay to identify small molecule phospholipidosis (PLD) inducers (AID 1259344; active means well fitted curve in the direction sought with a large enough effect; an effect the other way counts as inactive or inconclusive)
Outline: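 Phospholipid accumulation was scored by imaging: fixed, Hoechst-counterstained HepG2 cells stained with LipidTOX Red after 24 h compound exposure at 37 C. Read-outs were pit count and pit intensity per well or per cell, with amiodarone and DMSO controls.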

SMILES | Potency [1] | Potency [2] | Potency [3] | outcome [4] | Potency [5] | Potency [6] | outcome [7] | Potency [8] | Potency [9] | Potency [10] | Potency [11] | Potency [12] | Potency [13] | outcome [14] | Potency [15] | Potency [16] | outcome [17]
CCCCCCC(C)(C)S | inactive | inactive | inactive | inactive | inactive | inactive | inactive | inactive | inactive | inactive | inactive | inactive | inactive | inactive | – | – | –
Cc1cc(O)c2c(c1)C(=O)c1cc(O)cc(O)c1C2=O | inactive | inactive and 48.6 µM (active) | 5.32 µM (active) and 1.93 µM (active) | inactive | – | inactive and 54.5 µM (active) | inactive | 34.4 µM (active) | 4.86 µM (active) | – | 26.7 µM (active) and 30.6 µM (active) | inactive | inactive | inactive | inactive | – | –
COCC(=O)O | inactive | inactive | inactive | inactive | inactive | inactive | inactive | 1.25 µM (active) and inactive | inactive | inactive | inactive | inactive | inactive | inactive | inactive | inactive | –
O=C(c1ccc(O)cc1)c1ccc(O)cc1O | inactive and 54.9 µM (active) | inactive | – | inactive | inactive | inactive | inactive | 55 µM (active) | 13.8 µM (active) and 12.2 µM (active) | – | inactive | inactive | inactive | inactive | inactive | 15.5 µM (active) and 13.7 µM (active) | –
c1ccc2[nH]cnc2c1 | inactive | inactive | inactive | inactive | – | inactive | inactive | inactive | – | – | inactive | inactive | inactive | – | – | – | –
CC(=O)CCc1ccccc1 | inactive | inactive | inactive | inactive | inactive | inactive | inactive | inactive | inactive | inactive | inactive | inactive | inactive | inactive | – | – | –
O=S(=O)(O)c1cc(S(=O)(=O)O)c2c(N=Nc3ccccc3)c(O)ccc2c1 | inactive | – | inactive | inactive | – | – | inactive | inactive | inactive | inactive | 30.8 µM (active) and 54.5 µM (active) | inactive | inactive | inactive | inactive | inactive | –
Cn1c([N+](=O)[O-])cnc1COC(N)=O | inactive | inactive | inactive | inactive | – | inactive | inactive | inactive | inactive | inactive | inactive | inactive | inactive | – | inactive | inactive | inactive
CC(C)(N=C=O)c1cccc(C(C)(C)N=C=O)c1 | inactive | inactive | inactive | inactive | – | inactive | inactive | inactive | – | – | inactive | 68 µM (active) and inactive | inactive | inactive | – | – | –
CC1=C(CC(=O)O)c2cc(F)ccc2/C1=C\c1ccc(S(C)=O)cc1 (centres undefined) | inactive | inactive | inactive | inactive | inactive | inactive | inactive | inactive | inactive | inactive | inactive | inactive | inactive | inactive | – | – | inactive
O=[N+]([O-])c1cccc(Cl)c1 | inactive | inactive | inactive | inactive | – | inactive | inactive | inactive | inactive | inactive | inactive | inactive | inactive | inactive | inactive | 67.4 µM (active) and inactive | –
O=C1N=C(O)CN1/N=C/c1ccc(-c2ccc([N+](=O)[O-])cc2)o1 | inactive | – | inactive | inactive | – | – | inactive | inactive | – | – | 30.6 µM (active) and 23.7 µM (active) | inactive | inactive | inactive | – | – | inactive
C=C(C)C(=O)OCCCCCCCCCCCC | inactive | inactive | inactive | inactive | inactive | inactive | inactive | inactive | inactive | inactive | inactive | inactive | inactive | inactive | inactive | inactive | –
C=C(C)C(=O)OCC(CC)(COC(=O)C(=C)C)COC(=O)C(=C)C | inactive and 42.9 µM (active) | inactive | inactive | inactive | – | inactive | inactive | – | – | – | inactive | inactive | inactive | inactive | – | – | –
CN(C)c1ccc(C(=N)c2ccc(N(C)C)cc2)cc1 | inactive | 48 µM (active) and 46.7 µM (active) | inactive | inactive | 48 µM (active) | 48 µM (active) and 23.4 µM (active) | inactive | 2.4 µM (active) and 11.7 µM (active) | inactive | inactive | 30.3 µM (active) and 26.3 µM (active) | – | inactive | inactive | 17 µM (active) and 23.4 µM (active) | inactive | –
CC(=O)[C@@]1(O)CC[C@H]2[C@@H]3CCC4=CC(=O)CC[C@]4(C)[C@H]3CC[C@@]21C | inactive | inactive | inactive | inactive | – | inactive | inactive | inactive | inactive | inactive | inactive | inactive | inactive | inactive | – | – | inactive
O=[N+]([O-])C(CO)(CO)CO | inactive | inactive | inactive | inactive | 30.2 µM (active) and 48.6 µM (active) | 214 nM (active) and inactive | inactive | 0.151 µM (active) | inactive | inactive | inactive | inactive | inactive | inactive | inactive | inactive | –
Oc1ccc2ccccc2c1N=Nc1ccccc1 | inactive | – | 21.7 µM (active) and 15.4 µM (active) | inactive | 34.3 µM (active) | inactive | inactive | inactive | inactive | inactive | 21.7 µM (active) and 27.3 µM (active) | – | inactive | inactive | inactive | inactive | –
CC1Cc2ccccc2N1NC(=O)c1ccc(Cl)c(S(N)(=O)=O)c1 (centres undefined) | inactive | inactive | inactive | inactive | – | inactive | inactive | inactive | inactive | inactive | inactive | inactive | inactive | inactive | inactive | inactive | inactive
CS(=O)(=O)Nc1ccc([N+](=O)[O-])cc1Oc1ccccc1 | inactive | inactive | inactive | inactive | – | – | inactive | inactive | inactive | – | 26.6 µM (active) | inactive | inactive | inactive | – | – | inactive
CCCCCCOC(C)=O | inactive | inactive | inactive | inactive | – | inactive | inactive | inactive | – | – | inactive | inactive and 30.6 µM (active) | inactive | inactive | inactive | inactive | –
CCCCC(CC)COC(=O)CCCCCCCC(=O)OCC(CC)CCCC (centres undefined) | 54.9 µM (active) and inactive | inactive | inactive | inactive | – | inactive | inactive | 15.4 µM (active) and inactive | inactive | 12.2 µM (active) and inactive | 8.63 µM (active) and inactive | 15.4 µM (active) | 30.6 µM (active) and inactive | inactive | – | – | –
Oc1c(Cl)cc(Cl)c(Cl)c1Cl | inactive | inactive | inactive | inactive | – | inactive | inactive | 48.6 µM (active) | inactive | – | inactive | – | – | inactive | 47.5 µM (active) and 61.1 µM (active) | inactive | –
Cc1ccc(N)c(S(=O)(=O)O)c1 | inactive | inactive | inactive | inactive | inactive | inactive | inactive | inactive | inactive | inactive | inactive | inactive | inactive | inactive | – | – | –
Nc1c(S(=O)(=O)O)cc(Br)c2c1C(=O)c1ccccc1C2=O | inactive | inactive and 24.3 µM (active) | inactive | inactive | – | inactive and 27.3 µM (active) | inactive | inactive | inactive | inactive | 27.3 µM (active) | inactive | inactive | inactive | inactive | inactive | –
CCCCC(CC)COC(C)=O (centres undefined) | inactive | inactive | inactive | inactive | inactive | inactive | inactive | inactive | inactive | inactive | inactive | inactive | inactive | inactive | – | – | –

— PubChem BioAssay (Tox21)
